Holding throughout (experiment): DAPPL (digital affinity profiling via proximity ligation, sequencing); 10 mM Tris-HCl pH 7.5, 50 mM NaCl, 1 mM DTT, 4% glycerol, room temperature, 30 min; GST-TFs on glutathione beads, 16-mer random dsDNA library, 0.1% formaldehyde crosslink after washing; high values mean tight binding
One assay has as its target T1, FEV (Homo sapiens, UniProt Q99581 1-238).
T1 sequence: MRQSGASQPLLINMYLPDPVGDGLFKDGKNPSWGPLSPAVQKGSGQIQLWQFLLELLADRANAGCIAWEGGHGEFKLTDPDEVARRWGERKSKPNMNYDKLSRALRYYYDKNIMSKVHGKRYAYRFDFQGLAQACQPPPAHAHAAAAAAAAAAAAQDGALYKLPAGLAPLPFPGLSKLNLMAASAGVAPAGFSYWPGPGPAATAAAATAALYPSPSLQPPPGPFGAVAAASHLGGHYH
The note with it: protein: recombinant; tags: N-terminal GST; dsDNA, one strand shown. In a few lines:
(§1)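 In yeast, human transcription factors were expressed with a GST fusion, then pulled down on glutathione beads and given DNA barcodes. Pooled with a tag-only sample, they were exposed to 200 nmole of a 16-mer random double-stranded DNA library (Tris/NaCl/DTT/glycerol buffer, room temperature, 30 min), washed, crosslinked with 0.1% formaldehyde, proximity-ligated using BsaI/T4 ligase for 1 h at 37 °C, PCR-amplified and read on an Illumina NextSeq500. Each hexamer's frequency of reads for a factor, divided by the matching frequency for the tag-only sample, gives the binding signal.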

For another assay, the target named is ETV5 (Homo sapiens, UniProt P41161 1-510). The note with it: protein: recombinant; tags: N-terminal GST; dsDNA, one strand shown. In a few lines:
as §1

For the next assay, the target named is HSF1 (Homo sapiens, UniProt Q00613 1-529). The note with it: protein: recombinant; tags: N-terminal GST; chain copies: 3; dsDNA, one strand shown. The procedure, abridged: as §1
A further assay deals with T2, SPIC (Homo sapiens, UniProt Q8N5J4 1-248).
T2 sequence: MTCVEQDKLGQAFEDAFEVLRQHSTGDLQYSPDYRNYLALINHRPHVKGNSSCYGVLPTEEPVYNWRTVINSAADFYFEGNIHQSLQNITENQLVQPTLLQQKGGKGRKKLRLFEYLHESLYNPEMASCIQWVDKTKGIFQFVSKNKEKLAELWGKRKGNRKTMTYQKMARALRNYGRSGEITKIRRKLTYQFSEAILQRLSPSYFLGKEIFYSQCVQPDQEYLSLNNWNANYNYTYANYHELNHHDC
As to conditions: protein: recombinant; tags: N-terminal GST; dsDNA, one strand shown. In a few lines: as §1

The target of the next assay is ELF4 (Homo sapiens, UniProt Q99607 1-663). The note with it: protein: recombinant; tags: N-terminal GST; dsDNA, one strand shown. The procedure, abridged: as §1
The target of the next assay is T3, ELK4 (Homo sapiens, UniProt P28324-2 1-405).
T3 sequence: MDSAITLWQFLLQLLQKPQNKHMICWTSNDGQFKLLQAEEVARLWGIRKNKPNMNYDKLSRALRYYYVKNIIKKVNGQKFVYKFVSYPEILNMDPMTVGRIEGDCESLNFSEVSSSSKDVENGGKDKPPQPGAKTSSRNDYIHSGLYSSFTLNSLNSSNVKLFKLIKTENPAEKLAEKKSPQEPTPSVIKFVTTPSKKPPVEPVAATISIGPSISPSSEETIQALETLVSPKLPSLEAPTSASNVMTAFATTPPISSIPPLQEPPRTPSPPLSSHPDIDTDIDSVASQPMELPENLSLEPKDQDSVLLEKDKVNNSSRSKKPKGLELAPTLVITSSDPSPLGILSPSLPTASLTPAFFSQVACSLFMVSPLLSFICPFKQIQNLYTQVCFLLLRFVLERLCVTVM
As to conditions: protein: recombinant; tags: N-terminal GST; dsDNA, one strand shown. The procedure, abridged: as §1

A further assay deals with T4, ETV2 (Homo sapiens, UniProt O00321 1-342).
T4 sequence: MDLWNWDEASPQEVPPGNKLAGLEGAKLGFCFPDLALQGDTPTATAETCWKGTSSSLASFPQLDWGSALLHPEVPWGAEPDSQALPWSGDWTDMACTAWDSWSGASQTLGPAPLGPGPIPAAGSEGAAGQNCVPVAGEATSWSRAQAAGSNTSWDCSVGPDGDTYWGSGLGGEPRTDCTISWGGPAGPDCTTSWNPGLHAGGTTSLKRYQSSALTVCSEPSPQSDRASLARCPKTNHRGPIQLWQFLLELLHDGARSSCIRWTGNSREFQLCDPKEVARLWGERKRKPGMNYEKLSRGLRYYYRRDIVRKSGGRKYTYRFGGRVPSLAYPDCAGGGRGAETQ
The note with it: protein: recombinant; tags: N-terminal GST; dsDNA, one strand shown. In a few lines: as §1

The target in the next assay is T5, ELF3 (Homo sapiens, UniProt P78545 1-371).
T5 sequence: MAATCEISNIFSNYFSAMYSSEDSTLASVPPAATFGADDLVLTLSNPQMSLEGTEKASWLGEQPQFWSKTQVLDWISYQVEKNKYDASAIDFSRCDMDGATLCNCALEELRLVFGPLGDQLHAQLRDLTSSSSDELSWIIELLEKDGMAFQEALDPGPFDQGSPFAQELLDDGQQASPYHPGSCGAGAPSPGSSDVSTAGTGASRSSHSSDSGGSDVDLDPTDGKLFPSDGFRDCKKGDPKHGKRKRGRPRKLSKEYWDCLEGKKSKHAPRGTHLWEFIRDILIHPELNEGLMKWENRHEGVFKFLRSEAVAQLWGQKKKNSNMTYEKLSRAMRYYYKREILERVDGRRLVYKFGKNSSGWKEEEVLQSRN
The note with it: protein: recombinant; tags: N-terminal GST; dsDNA, one strand shown. In a few lines: as §1

The next assay has as its target CRX (Homo sapiens, UniProt O43186 1-299). As to conditions: protein: recombinant; tags: N-terminal GST; dsDNA, one strand shown. The procedure, abridged:
as §1

A further assay concerns the target ETV1 (Homo sapiens, UniProt P50549 1-477). As to conditions: protein: recombinant; tags: N-terminal GST; dsDNA, one strand shown. In a few lines: as §1
The target of another assay is T6, ERF (Homo sapiens, UniProt P50548 1-548).
T6 sequence: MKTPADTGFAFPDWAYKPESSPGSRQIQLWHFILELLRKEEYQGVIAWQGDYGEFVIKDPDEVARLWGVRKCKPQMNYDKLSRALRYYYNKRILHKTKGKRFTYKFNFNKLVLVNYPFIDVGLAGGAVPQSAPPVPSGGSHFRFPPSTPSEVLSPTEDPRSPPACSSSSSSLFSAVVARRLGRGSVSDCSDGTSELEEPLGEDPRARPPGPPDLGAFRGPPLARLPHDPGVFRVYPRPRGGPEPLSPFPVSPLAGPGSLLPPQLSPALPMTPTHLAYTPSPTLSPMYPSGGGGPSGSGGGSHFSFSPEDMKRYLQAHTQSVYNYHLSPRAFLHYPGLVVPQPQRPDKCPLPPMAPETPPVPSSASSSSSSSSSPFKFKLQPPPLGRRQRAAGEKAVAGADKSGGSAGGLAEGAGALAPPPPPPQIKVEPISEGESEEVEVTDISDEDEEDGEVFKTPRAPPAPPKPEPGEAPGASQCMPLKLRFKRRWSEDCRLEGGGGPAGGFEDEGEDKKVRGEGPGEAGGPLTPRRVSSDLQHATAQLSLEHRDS
The note with it: protein: recombinant; tags: N-terminal GST; dsDNA, one strand shown. In a few lines:
as §1

The target in a further assay is T7, ETV3L (Homo sapiens, UniProt Q6ZN32 1-361).
T7 sequence: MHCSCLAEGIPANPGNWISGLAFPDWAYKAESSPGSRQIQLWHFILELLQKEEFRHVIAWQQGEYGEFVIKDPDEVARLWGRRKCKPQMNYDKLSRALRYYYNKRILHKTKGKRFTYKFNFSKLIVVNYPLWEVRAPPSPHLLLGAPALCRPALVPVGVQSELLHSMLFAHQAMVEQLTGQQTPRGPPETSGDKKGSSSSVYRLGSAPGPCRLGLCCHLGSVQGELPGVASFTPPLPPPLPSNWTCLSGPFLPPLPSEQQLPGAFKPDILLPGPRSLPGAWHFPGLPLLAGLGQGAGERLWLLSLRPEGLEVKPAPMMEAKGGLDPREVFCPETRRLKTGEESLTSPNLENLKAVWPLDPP
As to conditions: protein: recombinant; tags: N-terminal GST; dsDNA, one strand shown. In a few lines:
as §1

The target in a further assay is T8, ETS2 (Homo sapiens, UniProt P15036 1-469).
T8 sequence: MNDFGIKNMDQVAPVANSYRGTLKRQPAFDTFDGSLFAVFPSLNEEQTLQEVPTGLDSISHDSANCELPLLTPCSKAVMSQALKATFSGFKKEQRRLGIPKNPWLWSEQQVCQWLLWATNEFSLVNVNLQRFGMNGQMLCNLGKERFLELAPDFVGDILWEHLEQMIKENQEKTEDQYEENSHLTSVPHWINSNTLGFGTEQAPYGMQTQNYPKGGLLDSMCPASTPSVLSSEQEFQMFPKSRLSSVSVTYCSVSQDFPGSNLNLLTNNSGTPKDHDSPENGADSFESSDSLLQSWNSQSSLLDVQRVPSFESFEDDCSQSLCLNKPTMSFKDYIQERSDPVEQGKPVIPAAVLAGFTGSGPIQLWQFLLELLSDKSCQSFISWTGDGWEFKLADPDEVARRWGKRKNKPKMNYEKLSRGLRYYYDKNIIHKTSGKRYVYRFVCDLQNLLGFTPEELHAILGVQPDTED
As to conditions: protein: recombinant; tags: N-terminal GST; dsDNA, one strand shown. The procedure, abridged:
as §1

The target in a further assay is T9, SPDEF (Homo sapiens, UniProt O95238 1-335).
T9 sequence: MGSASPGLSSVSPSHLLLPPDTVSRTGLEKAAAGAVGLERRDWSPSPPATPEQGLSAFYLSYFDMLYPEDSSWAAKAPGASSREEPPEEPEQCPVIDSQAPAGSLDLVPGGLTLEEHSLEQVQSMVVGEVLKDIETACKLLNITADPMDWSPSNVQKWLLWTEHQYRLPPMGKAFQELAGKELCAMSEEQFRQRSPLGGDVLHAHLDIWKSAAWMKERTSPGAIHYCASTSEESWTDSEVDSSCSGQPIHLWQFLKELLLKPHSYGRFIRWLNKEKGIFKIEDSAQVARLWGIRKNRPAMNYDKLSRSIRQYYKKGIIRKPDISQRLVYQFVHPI
The note with it: protein: recombinant; tags: N-terminal GST; dsDNA, one strand shown. In a few lines: as §1

The target of a further assay is T10, ETV7 (Homo sapiens, UniProt Q9Y603 1-341).
T10 sequence: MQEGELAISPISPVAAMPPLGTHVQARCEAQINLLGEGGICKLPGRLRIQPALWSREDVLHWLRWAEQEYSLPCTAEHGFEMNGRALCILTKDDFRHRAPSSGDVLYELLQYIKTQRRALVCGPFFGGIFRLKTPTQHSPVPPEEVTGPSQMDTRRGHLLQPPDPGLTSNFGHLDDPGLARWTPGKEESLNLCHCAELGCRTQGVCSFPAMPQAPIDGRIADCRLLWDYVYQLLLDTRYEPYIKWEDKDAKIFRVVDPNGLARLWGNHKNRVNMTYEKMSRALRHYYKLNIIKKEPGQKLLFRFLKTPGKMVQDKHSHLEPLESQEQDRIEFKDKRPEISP
As to conditions: protein: recombinant; tags: N-terminal GST; dsDNA, one strand shown. In a few lines: as §1

The next assay addresses T11, ELF5 (Homo sapiens, UniProt Q9UKW6-2 1-255).
T11 sequence: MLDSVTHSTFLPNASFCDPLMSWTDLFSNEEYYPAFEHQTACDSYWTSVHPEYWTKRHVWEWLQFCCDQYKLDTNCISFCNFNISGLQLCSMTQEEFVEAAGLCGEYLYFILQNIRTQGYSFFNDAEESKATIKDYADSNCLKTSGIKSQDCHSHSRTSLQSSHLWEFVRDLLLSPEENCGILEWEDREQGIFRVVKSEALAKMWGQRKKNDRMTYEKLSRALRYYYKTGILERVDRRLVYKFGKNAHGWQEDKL
The note with it: protein: recombinant; tags: N-terminal GST; dsDNA, one strand shown. In a few lines:
as §1

A further assay has as its target T12, ETV3 (Homo sapiens, UniProt P41162-2 1-143).
T12 sequence: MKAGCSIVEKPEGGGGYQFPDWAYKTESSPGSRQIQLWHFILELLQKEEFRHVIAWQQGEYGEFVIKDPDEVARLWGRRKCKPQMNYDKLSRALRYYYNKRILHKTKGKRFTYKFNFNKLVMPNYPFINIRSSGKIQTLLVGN
As to conditions: protein: recombinant; tags: N-terminal GST; dsDNA, one strand shown. In a few lines: as §1

The target in another assay is ETV6 (Homo sapiens, UniProt P41212 1-452). As to conditions: protein: recombinant; tags: N-terminal GST; dsDNA, one strand shown. In a few lines:
as §1

The text below walks through data of paper PMC7862700, “An all-to-all approach to the identification of sequence-specific readers for epigenetic DNA modifications on cytosine”.

Sequence of HSF1 (Q00613 whole entry): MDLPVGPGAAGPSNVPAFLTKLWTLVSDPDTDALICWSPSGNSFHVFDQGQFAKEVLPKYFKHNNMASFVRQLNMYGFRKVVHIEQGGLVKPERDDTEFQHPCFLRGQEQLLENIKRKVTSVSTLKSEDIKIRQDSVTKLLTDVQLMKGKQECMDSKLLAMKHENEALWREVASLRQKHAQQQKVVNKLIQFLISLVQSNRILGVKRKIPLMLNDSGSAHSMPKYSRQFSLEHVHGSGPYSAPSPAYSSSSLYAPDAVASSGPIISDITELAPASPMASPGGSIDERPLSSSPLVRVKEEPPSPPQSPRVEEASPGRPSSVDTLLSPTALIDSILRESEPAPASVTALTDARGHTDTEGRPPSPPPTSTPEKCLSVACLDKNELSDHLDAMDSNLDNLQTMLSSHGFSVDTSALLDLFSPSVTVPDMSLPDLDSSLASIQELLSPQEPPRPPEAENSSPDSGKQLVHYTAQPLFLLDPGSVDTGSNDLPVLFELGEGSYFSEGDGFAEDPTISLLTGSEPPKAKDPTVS
Sequence of ETV6 (P41212 whole entry): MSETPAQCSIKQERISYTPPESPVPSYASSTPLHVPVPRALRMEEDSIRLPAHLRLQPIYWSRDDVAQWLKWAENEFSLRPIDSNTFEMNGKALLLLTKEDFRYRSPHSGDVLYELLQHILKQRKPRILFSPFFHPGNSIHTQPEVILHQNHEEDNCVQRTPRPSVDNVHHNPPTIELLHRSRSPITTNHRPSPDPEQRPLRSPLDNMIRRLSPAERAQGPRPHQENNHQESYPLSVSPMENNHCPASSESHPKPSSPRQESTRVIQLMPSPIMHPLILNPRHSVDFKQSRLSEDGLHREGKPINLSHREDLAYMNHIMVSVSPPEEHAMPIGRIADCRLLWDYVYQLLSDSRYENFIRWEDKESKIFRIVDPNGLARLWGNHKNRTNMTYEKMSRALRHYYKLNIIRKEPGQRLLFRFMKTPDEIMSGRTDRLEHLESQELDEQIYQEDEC
Sequence of CRX (O43186 whole entry): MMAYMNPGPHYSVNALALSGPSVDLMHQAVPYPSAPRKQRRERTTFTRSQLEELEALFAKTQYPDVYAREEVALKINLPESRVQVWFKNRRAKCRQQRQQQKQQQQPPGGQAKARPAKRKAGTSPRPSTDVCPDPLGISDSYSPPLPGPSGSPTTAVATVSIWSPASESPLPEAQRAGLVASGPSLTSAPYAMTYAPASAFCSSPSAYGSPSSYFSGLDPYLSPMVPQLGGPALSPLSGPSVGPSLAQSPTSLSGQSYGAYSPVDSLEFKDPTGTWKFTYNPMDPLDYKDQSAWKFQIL
Sequence of ETV5 (P41161 whole entry): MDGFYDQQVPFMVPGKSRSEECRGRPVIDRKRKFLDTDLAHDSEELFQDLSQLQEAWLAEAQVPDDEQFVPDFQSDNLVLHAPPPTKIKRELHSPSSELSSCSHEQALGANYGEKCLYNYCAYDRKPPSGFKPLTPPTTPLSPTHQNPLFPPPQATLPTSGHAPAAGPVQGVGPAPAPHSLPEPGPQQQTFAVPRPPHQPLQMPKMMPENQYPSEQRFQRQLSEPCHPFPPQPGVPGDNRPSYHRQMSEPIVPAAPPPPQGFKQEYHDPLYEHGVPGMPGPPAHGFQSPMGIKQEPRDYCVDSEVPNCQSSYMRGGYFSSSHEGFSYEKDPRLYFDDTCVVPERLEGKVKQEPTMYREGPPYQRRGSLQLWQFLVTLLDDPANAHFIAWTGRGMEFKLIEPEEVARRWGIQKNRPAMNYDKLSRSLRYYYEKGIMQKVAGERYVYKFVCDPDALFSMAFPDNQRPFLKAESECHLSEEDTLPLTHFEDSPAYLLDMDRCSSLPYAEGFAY
Sequence of ETV1 (P50549 whole entry): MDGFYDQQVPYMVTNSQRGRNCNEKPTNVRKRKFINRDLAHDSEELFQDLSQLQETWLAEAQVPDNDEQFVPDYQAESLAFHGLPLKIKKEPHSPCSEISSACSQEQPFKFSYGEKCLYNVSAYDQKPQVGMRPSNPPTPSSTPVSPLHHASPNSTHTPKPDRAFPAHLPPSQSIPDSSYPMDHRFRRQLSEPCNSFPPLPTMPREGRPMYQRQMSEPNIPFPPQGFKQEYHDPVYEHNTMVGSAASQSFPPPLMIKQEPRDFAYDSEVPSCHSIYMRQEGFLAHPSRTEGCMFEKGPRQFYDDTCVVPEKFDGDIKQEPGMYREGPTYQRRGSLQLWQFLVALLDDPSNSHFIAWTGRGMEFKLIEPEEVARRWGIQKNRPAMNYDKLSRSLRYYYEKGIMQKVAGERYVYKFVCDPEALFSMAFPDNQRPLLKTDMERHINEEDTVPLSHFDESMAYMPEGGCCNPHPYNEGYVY
Sequence of ELF4 (Q99607 whole entry): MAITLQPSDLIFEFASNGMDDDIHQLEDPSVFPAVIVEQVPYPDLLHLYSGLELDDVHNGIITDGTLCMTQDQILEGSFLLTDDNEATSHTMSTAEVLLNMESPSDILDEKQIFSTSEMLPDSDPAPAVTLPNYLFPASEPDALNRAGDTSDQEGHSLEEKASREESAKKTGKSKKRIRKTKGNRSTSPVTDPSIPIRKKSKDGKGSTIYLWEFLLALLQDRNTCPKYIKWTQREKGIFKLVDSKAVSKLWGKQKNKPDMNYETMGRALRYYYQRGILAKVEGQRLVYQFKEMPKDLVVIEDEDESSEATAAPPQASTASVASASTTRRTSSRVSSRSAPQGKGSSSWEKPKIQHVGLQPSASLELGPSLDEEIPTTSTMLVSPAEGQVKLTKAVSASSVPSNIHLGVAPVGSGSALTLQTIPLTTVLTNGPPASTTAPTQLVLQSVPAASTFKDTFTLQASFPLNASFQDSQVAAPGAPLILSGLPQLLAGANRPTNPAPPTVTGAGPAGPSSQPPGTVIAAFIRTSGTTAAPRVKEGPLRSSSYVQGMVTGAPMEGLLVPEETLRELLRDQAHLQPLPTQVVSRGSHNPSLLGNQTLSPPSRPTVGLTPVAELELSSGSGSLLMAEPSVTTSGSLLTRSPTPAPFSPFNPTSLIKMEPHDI

For CCTTGG, the binding signal with FEV was 1.17 fold enrichment (6-mer frequency, TF over GST control); in the assay with ETV5 it was 1.21 fold enrichment (6-mer frequency, TF over GST control); in the assay with HSF1, 1.1 fold enrichment (6-mer frequency, TF over GST control); with SPIC, 1.23 fold enrichment (6-mer frequency, TF over GST control); with ELF4, 1.27 fold enrichment (6-mer frequency, TF over GST control); with ELK4 it was 1.37 fold enrichment (6-mer frequency, TF over GST control). For the same sequence, the binding signal was 1.28 fold enrichment (6-mer frequency, TF over GST control) with ETV2; 1.22 fold enrichment (6-mer frequency, TF over GST control) with ELF3; 1.09 fold enrichment (6-mer frequency, TF over GST control) in the assay with CRX; 1.35 fold enrichment (6-mer frequency, TF over GST control) with ETV1; 1.23 fold enrichment (6-mer frequency, TF over GST control) with ERF; 1.3 fold enrichment (6-mer frequency, TF over GST control) in the assay with ETV3L. The binding signal in the assay with ETS2 is 1.25 fold enrichment (6-mer frequency, TF over GST control); in the assay with SPDEF it was 1.25 fold enrichment (6-mer frequency, TF over GST control); in the assay with ETV7, 1.22 fold enrichment (6-mer frequency, TF over GST control); with ELF5 it was 1.26 fold enrichment (6-mer frequency, TF over GST control); in the assay with ETV3, 1.12 fold enrichment (6-mer frequency, TF over GST control); in the assay with ETV6, 1.24 fold enrichment (6-mer frequency, TF over GST control).
